The results in this text go back to PubChem BioAssay AID602122 (National Center for Advancing Translational Sciences (NCATS), 2011).

SMILES strings stand for the structures. The source made the active and inactive calls.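 Rule for the calls: active = translocation seen by eye under the microscope after immunostaining of patient fibroblasts; inconclusive = translocation result judged unclear; inactive = no translocation seen.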

In this assay the target is Lysosomal alpha-glucosidase (Homo sapiens) (UniProt P10253). The experiment in a line: qHTS for Activators of Human alpha-Glucosidase as a Potential Chaperone Treatment of Pompe Disease: Fibroblast Translocation. Conditions: Pompe patient fibroblasts, GAA immunostaining lysosomal translocation, 6 d. An excerpt: Alpha-glucosidase is responsible for hydrolysis of terminal, non-reducing 1,4-linked alpha-D-glucose residues with release of alpha-D-glucose. It is a lysosomal hydrolase that is required for the degradation of a small percentage (1-3%) of cellular glycogen in human. Deficiency of this enzyme results in glycogen-storage disease type II (GSDII), also referred to as Pompe disease, an autosomal recessive disorder. Structurally normal glycogen is accumulated in lysosomes and cytoplasm in affected patients, primarily in muscle tissues. Excessive glycogen storage within lysosomes may interrupt normal functioning of other organelles and leads to cellular injury. In turn, this leads to enlargement and dysfunction of the entire organ involved (eg, cardiomyopathy and muscle weakness). It has reported that the improper folding and trafficking of alpha-glucosidase resulting from the genetic mutations may account for a significant number of Pompe patients. […] We optimized this alpha-glucosidase assay in 1536-well plate format for identifying the novel small molecule inhibitors with the structures other than the sugar analogs in order to develop the new pharmacological chaperones. Validated hits were tested in this fibroblast translocation assay that measures fluorescence through immunostaining Pompe patient derived fibroblasts. NIH Chemical Genomics Center [NCGC] […]
A general note: qHTS replaces the single test concentration by a dilution series.
As to `CCCN1CNc2c(c(=O)[nH]c(=S)n2Cc2ccc(OC)c(OC)c2)C1`, the outcome is “active; yes”.
